Assay outcomes from PubChem BioAssay.
ASK1 inh: inhibitors of human ASK1 kinase | Q99683 | AlphaScreen MKK6 phosphorylation by ASK1, luminescence | inhibition, % at 7.44 µM | hit rate 0.99% among 22,000 | AID 1159602; in the data active means inhibition above about 35%;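 further: 0% = median of compound wells and 100% = no enzyme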
ULK1 primary: blocks human autophagy kinase ULK1; hit rate 1.9% among 30,000; inhibition, % at 5.96 µM; AlphaScreen Atg13 phosphorylation by ULK1, luminescence; in the data active means inhibition above about 43%;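 further: 0% = median of compound wells and 100% = no enzyme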
* = called active by the depositor; · = no result shown; ! = a repeat was not active. A selection: hits, their analogues and other compounds. The true share with any hit is near 2.4%.

SMILES	ASK1 inh	ULK1 primary
COc1ccc(-c2nc(Nc3ccccc3)c3cc(OC)c(OC)cc3n2)cn1	-3	-31
Cc1ccc(-c2cccc3cnc(Nc4cccc(C(=O)N5CCOCC5)c4)nc23)cn1	6	64*
Nc1nc(NCCCN2CCCC2=O)cc(NC2CC2)n1	-4	-6
c1ccc2[nH]c(CNc3nc(N4CCN(Cc5ccc6c(c5)OCO6)CC4)nc4c3ncn4C3CCCCC3)nc2c1	5	1
CCNc1nc(NCc2ccccc2)c2cc(OC)c(OC)cc2n1	3	3
NC(=O)c1ccc2nc(N3CCC(N4CCOCC4)CC3)sc2c1	2	10
COc1cccc(CN(C)C(=O)c2cc3ccc(-c4ccncc4)cc3n2CCN(C)C)c1	7	4
N#Cc1cc(-c2ccnc(Nc3ccc(-n4cnc(N5CCC(O)CC5)n4)cc3)n2)ccc1N1CCC(O)CC1	-9	72*
C[C@H]1c2cccc(O)c2C(O)=C2C(=O)[C@]3(O)C(O)=C(C(N)=O)C(=O)[C@@H](N(C)C)[C@@H]3[C@@H](O)[C@@H]21	·	52*
O=C(OCCO)c1ccccc1O	·	0
NC(=O)c1ccccc1Nc1cc(Nc2ccc(-n3cnc(N4CCOCC4)n3)cc2)ncc1C(F)F	-21	51*
Cc1ccccc1OCc1nc2ccc(-c3ccnc(N)n3)cc2[nH]1	8	43*
c1ccc(CNc2nc(N3CCN(Cc4ccc5c(c4)OCO5)CC3)nc3c2ncn3C2CCCCC2)cc1	6	8
O=C(NCc1cccnc1)c1ccc2nc(Br)sc2c1	11	45*
O=C(NCCN1CCOCC1)c1cc(N2CCC(N3CCOCC3)CC2)nc2ccccc12	-4	-5
Cc1cnc(Nc2ccc(-n3ccnc3)cc2)nc1N	-12	23
COc1ccc(Cl)cc1NC(=O)CSc1nccn1C1CCCC1	·	-10
CC[C@H](C)[C@H]1C(=O)Nc2cc(S(C)(=O)=O)ccc2N1C(=O)Cc1ccccc1	·	-1
CNC(=O)c1ccccc1Nc1cc(Nc2ccc(-c3cncnc3)cc2OC)ncc1C(F)(F)F	-8	86*
O=C(Nc1ccc2[nH]ncc2c1)C1CCCNC1 (configuration not stated)	11	38
CCNc1cc(C(=O)NCCOc2ccccc2)c2ccccc2n1	4	-25
Cc1cnc(Nc2cccc(N(C)C)c2)nc1Nc1ccc(N2CCOCC2)cc1	23	37
CN(c1ncccc1CNc1nc(Nc2ccc3c(c2)CC(=O)N3)ncc1C(F)(F)F)S(C)(=O)=O	26	78*
COc1ccccc1OCC(=O)Nc1cc(-c2ccncc2)c[nH]c1=O	15	-4
c1ccc(Nc2nc(NCc3cccnc3)c3[nH]cnc3n2)nc1	-35	31
SMILES	ASK1 inh	ULK1 primary
CCCCNC(=O)c1ccc(Cl)cc1O	·	43*!
O=C(NC1CC1)c1cnc(Nc2ncccn2)s1	-2	44*
O=C(NCCCN1CCCC1=O)c1cccc(NC2CCN(Cc3ccccc3)CC2)n1	-6	-8
CN(C)CCN(Cc1ccccc1)C(=O)[C@H](N)Cc1ccc(-c2cn[nH]c2)cc1	-10	-2
Cc1ncn(-c2ccc(Nc3nccc(-c4ccc(C#N)c(N5CCC(O)CC5)c4)n3)cc2)n1	-6	-1
c1cnc(Nc2nc(Nc3ccc(N4CCOCC4)cc3)c3ncn(C4CCCCC4)c3n2)nc1	-2	2
COc1cc(-c2cn[nH]c2)ccc1C(=O)NC[C@H](O)c1ccccc1	6	14
COc1cc(Nc2nc(NC3CCN(Cc4ccccc4)CC3)c3[nH]cnc3n2)cc(OC)c1OC	18	6
O=C(NCc1cccc(C(F)(F)F)c1)c1ccc2nc(N3CCN(Cc4ccc5c(c4)OCO5)CC3)sc2c1	0	-2
CCN(CC)c1nc(NC2CCN(Cc3ccccc3)CC2)nc(Oc2ccccc2)n1	-9	-1
NC(=O)c1ccccc1Nc1nc(Nc2ccc(Cl)cc2)ncc1Cl	-39	20
Cn1nc(C2CC2)cc1Nc1cc(Nc2ccc(N3CCOCC3)cc2)ncc1C(F)(F)F	10	46*
NC(=O)Cc1cn(-c2ccc(Nc3ccncn3)nn2)c2ccccc12	-14	3
OCC1CCCN1c1nc2ncnc(NCc3nc4ccccc4[nH]3)c2[nH]1 (configuration not stated)	-17	7
Fc1cc(-c2nc(Nc3cccc(Cn4cccn4)c3)ncc2F)cc(N2CCOCC2)c1	12	21
c1cc(-n2cnc3c(NC4CC4)nc(N4CCC(N5CCOCC5)CC4)nc32)cs1	-3	7
O=C1CCCN1CCCNc1nc(Nc2cccnc2)nc2nc[nH]c12	-1	6
N#Cc1cc(-c2ccnc(Nc3ccc(N4CCOCC4)cc3)n2)cc(N2CCOCC2)c1	31	3
Cc1c(C(=O)O)n[nH]c1-c1cccs1	·	0
COc1cc(Nc2nc(-c3ccccc3)ncc2C)cc(OC)c1OC	16	49*
